{"source": "PubChem BioAssay (NCATS)", "note": "Inconclusive results are not listed. Active and inactive are the calls of the source. The call rests on the fitted dose curve; in most records, active means well fitted cell-killing curve with a large enough effect; inconclusive means small, poorly fitted or top-dose-only effect; inactive means flat fitted curve, though single readings scatter. Residues, ends and D or L forms follow the SMILES beside them. *: point of attachment. Cbz = O=C(OCc1ccccc1)*"}
{"assay": "qHTS of pediatric cancer cell lines to identify multiple opportunities for drug repurposing: Primary screen for RD cells (AID 1347104); further: nearly all actives have a fitted effect of over 55% in size; further: potency means the concentration at half of the fitted maximal effect", "settings": "RD rhabdomyosarcoma viability, CellTiter-Glo luminescence, 48 h; series mostly up to 46 µM; activity change, negative = cytotoxic: at the top concentration", "from_the_text": "Drug repurposing or repositioning has been offered as a strategy for drug development in oncology programs. This approach has special potential for childhood cancers and other rare or orphan diseases, where the expected return on new drug development has been a disincentive to pharmaceuticals. […] In this project we exploit the poly-pharmacology of drugs to discover new indications via phenotypic screening of a panel of 19 well-characterized cell lines derived from solid tumors seen in children and adolescents. The goal is to identify approved drugs with previously unrecognized anticancer properties that has the potential to reveal new mechanisms and biological processes involved in carcinogenesis or drug resistance. We employed a titration-based paradigm (quantitative high-throughput screening or qHTS), where all compounds were tested at multiple concentrations for their effect on cell viability. Concentration-response curves (CRCs) were derived directly from the primary screen, and both potency and efficacy values were used to identify compounds with robust bioactivity profiles. We screened the NIH Chemical Genomics Center (NCGC) Pharmaceutical Collection (NPC) and Mechanism Interrogation Plate (MIPE) small molecule collections of approved and investigational compounds against these cell lines; and measured metabolically active cells after 48 hours of compound treatment as a proxy for cell viability. […] Assay Submitter: Nathalia J. Martinez, National Center for Advancing Translational Sciences, National Institutes of Health, Rockville, MD, USA; email: natalia.martinez@nih.gov Shen, M et al. Quantitative high-throughput phenotypic screening of pediatric cancer cell lines identifies multiple opportunities for drug repurposing. Oncotarget 2017 Dec 19;9(4):4758-4772. PMID 29435139.\nThe cells were obtained from University of North Carolina (UNC), Pediatric Preclinical Testing Program (PPT), and Coriell Institute (CI). qHTS cell viability assay: Cells were assayed in growth media at a density of 500-1,000 cells/well. Five microliters of cells were dispensed into 1,536-well, white, solid-bottom, TC-treated plates (Greiner Bio One) using a multidrop dispenser and incubated at 37 degrees C, 5% CO2, under a humidified atmosphere for 5 hours. Twenty-three nanoliters of compounds and controls (neutral control DMSO or positive control bortezomib at final concentration of 2.3 µM) were subsequently transferred by Kalypsys pintool. For primary screens, the MIPE collection was tested at 11-point dilutions (final concentrations range from 0.78 nM to 46 µM) and the NPC collection at 8-point dilutions (final concentrations range from 0.59 nM to 46 µM). Compounds tested in follow-up screens were assayed at 11-point dilutions. Cells were incubated for 48 hours, followed by addition of 3 µL of CellTiter-Glo (Promega). After a 15 min incubation at room temperature, samples were analyzed for luminescence intensity using a ViewLux High-throughput CCD imager equipped with clear filters."}
{"smiles": "C=C(C)[C@@H]1CC[C@]2(C(=O)O)CC[C@]3(C)[C@H](CC[C@@H]4[C@@]5(C)CC[C@H](O)C(C)(C)[C@@H]5CC[C@]43C)[C@@H]12", "activity change, negative = cytotoxic": "-5.5% (inactive)"}
{"smiles": "CC(C)n1cnc2c(NCCc3ccc(O)cc3)nc(-c3csc4ccccc34)nc21", "Potency": "11.8 µM (active)"}
{"smiles": "CCc1ccc(C(=O)Nc2cc(CN3CCN(C)CC3)cc(C(F)(F)F)c2)cc1C#Cc1cnc2ccnn2c1", "Potency": "18.7 µM (active)"}
{"smiles": "COc1cc(CCc2cc(NC(=O)c3ccc(N4C[C@@H](C)N[C@@H](C)C4)cc3)n[nH]2)cc(OC)c1", "Potency": "16.6 µM (active)"}
{"smiles": "C=CC(=O)Nc1cccc(Nc2nc(NC3CCC(N(C)C)CC3)nc3c2ncn3C(C)C)c1", "note": "(stereo not given)", "Potency": "0.0833 µM (active)"}
{"smiles": "Nc1ccn(C[C@@H](CO)OCP(=O)(O)O)c(=O)n1", "activity change, negative = cytotoxic": "3.41% [at 16.1 µM] (inactive)"}
{"smiles": "CC(C=CC(=O)NO)=C[C@@H](C)C(=O)c1ccc(N(C)C)cc1", "Potency": "1.32 µM (active)"}
{"smiles": "O=C(O)CCCCC(CCSCc1ccccc1)SCc1ccccc1", "note": "(stereo not given)", "Potency": "33.2 µM (active)"}
{"smiles": "NS(=O)(=O)OC[C@@H]1C[C@@H](n2ccc3c(N[C@H]4CCc5ccccc54)ncnc32)C[C@H]1O", "Potency": "0.833 µM (active)"}
{"smiles": "CC(O)(C#Cc1ccc2c(c1)N(c1nc(N)ncc1Cl)CC2)c1nccs1", "note": "(stereo not given)", "Potency": "18.7 µM (active)"}
{"smiles": "N#CNC(=NCCCCCCOc1ccc(Cl)cc1)Nc1ccncc1", "Potency": "0.0059 µM (active)"}
{"smiles": "COc1ccc(CCC(=O)c2c(O)cc(O[C@@H]3O[C@H](CO)[C@@H](O)[C@H](O)[C@@H]3O[C@@H]3O[C@@H](C)[C@H](O)[C@@H](O)[C@@H]3O)cc2O)cc1O", "Potency": "13.2 µM (active)"}
{"smiles": "O=C(c1ccc(F)cc1)N1CCC[C@H](c2nc(-c3ccc(F)cc3)no2)C1", "activity change, negative = cytotoxic": "-0.967% (inactive)"}
{"smiles": "C[C@H]1COc2c(N3CCN(C)CC3)c(F)cc3c(=O)c(C(=O)O)cn1c23", "activity change, negative = cytotoxic": "10.2% (inactive)"}
{"smiles": "Cc1nc(NC(=O)N2CCC[C@@H]2C(N)=O)sc1-c1ccnc(C(C)(C)C(F)(F)F)c1", "Potency": "0.372 µM (active)"}
{"smiles": "CC[C@H]1OC(=O)[C@H](C)[C@@H](O[C@H]2C[C@@](C)(OC)[C@@H](O)[C@H](C)O2)[C@H](C)[C@@H](O[C@@H]2O[C@@H](C)C[C@H](N(C)C)[C@@H]2O)[C@](C)(O)C[C@@H](C)C(=O)[C@H](C)[C@@H](O)[C@]1(C)O", "activity change, negative = cytotoxic": "-24.3% (inactive)"}
{"smiles": "COC[C@H](NC(=O)c1cnc(C)s1)C(=O)N[C@@H](COC)C(=O)N[C@@H](Cc1ccccc1)C(=O)[C@@]1(C)CO1", "Potency": "0.166 µM (active)"}
{"smiles": "CCN(CC)CCCCNc1ncc2c(n1)N(C)C(=O)N(c1c(Cl)c(OC)cc(OC)c1Cl)C2", "Potency": "18.7 µM (active)"}
{"smiles": "C=CCNC1=C2C[C@@H](C)C[C@H](OC)[C@@H](O)[C@@H](C)C=C(C)[C@H](OC(N)=O)[C@@H](OC)C=CC=C(C)C(=O)NC(=CC1=O)C2=O", "Potency": "0.235 µM (active)"}
{"smiles": "COc1cccc2c1C(=O)c1c(O)c3c(c(O)c1C2=O)C[C@@](O)(C(=O)CO)C[C@@H]3O[C@H]1C[C@H](N)[C@H](OC2CCCCO2)[C@H](C)O1", "note": "(stereo not given in full)", "Potency": "13.2 µM (active)"}
{"smiles": "NC1=N[C@H]2[C@H](CS[C@H]2CCCCC(=O)O)N1", "activity change, negative = cytotoxic": "-2.67% [at 16.1 µM] (inactive)"}
{"smiles": "CC(C)C[C@H](NC(=O)[C@@H](NC(=O)c1cccc(-c2ccccc2)n1)[C@@H](C)O)B(O)O", "Potency": "0.118 µM (active)"}
{"smiles": "COc1cccc2c1C(=O)c1c(O)c3c(c(O)c1C2=O)C[C@@](O)(C(=O)CO)C[C@@H]3O[C@H]1C[C@H](N)[C@@H](O)[C@H](C)O1", "Potency": "0.935 µM (active)"}
{"smiles": "CC(C)C[C@@H](C=O)NC(=O)[C@H](CC(C)C)NC(=O)[C@H](CC(C)C)NC(=O)OCc1ccccc1", "note": "(Cbz-Leu-Leu-Leu-aldehyde)", "Potency": "0.662 µM (active)"}
{"smiles": "CC(N[C@H]1CCCC[C@H]1NC(=O)c1ccc(Cl)cc1)c1cccc2ccccc12", "note": "(stereo not given in full)", "Potency": "2.64 µM (active)"}
{"smiles": "CN[C@@H]1C[C@H]2O[C@@](C)([C@H]1OC)n1c3ccccc3c3c4c(c5c6ccccc6n2c5c31)C(=O)N[C@H]4O", "Potency": "1.05 µM (active)"}
{"smiles": "COc1cc(OC)c(NC(=O)Nc2cc(C)on2)cc1Cl", "activity change, negative = cytotoxic": "-4.76% (inactive)"}
{"smiles": "CN[C@H](CC(C)C)C(=O)N[C@H]1C(=O)N[C@@H](CC(N)=O)C(=O)N[C@@H]2C(=O)N[C@H]3C(=O)N[C@H](C(=O)N[C@H](C(=O)O)c4cc(O)cc(O)c4-c4cc3ccc4O)[C@H](O)c3ccc(c(Cl)c3)Oc3cc2cc(c3O[C@@H]2O[C@H](CO)[C@@H](O)[C@H](O)[C@@H]2O[C@H]2C[C@](C)(N)[C@H](O)[C@H](C)O2)Oc2ccc(cc2Cl)[C@H]1O", "activity change, negative = cytotoxic": "8.07% (inactive)"}
{"smiles": "NC(=O)N1CCC(CC(=O)N2CCC([C@H]3c4ncc(Br)cc4CCc4cc(Cl)cc(Br)c43)CC2)CC1", "Potency": "20.9 µM (active)"}
{"smiles": "CS[C@H]1SC[C@@H]2C(=O)N(C)[C@H](C(C)C)C(=O)OC[C@H](NC(=O)c3cnc4ccccc4n3)C(=O)N[C@H](C)C(=O)N(C)[C@@H]1C(=O)N(C)[C@H](C(C)C)C(=O)OC[C@H](NC(=O)c1cnc3ccccc3n1)C(=O)N[C@H](C)C(=O)N2C", "Potency": "0.003 µM (active)"}
{"smiles": "Cc1cc(-c2nnc3n2CCCCC3)c(C)n1-c1ccccc1", "activity change, negative = cytotoxic": "3.38% (inactive)"}
{"smiles": "C=CC(=O)Nc1cc(NC(=O)c2ccc(C)c(NC(=O)c3ccno3)c2)cc(C(F)(F)F)c1", "Potency": "33.2 µM (active)"}
{"smiles": "Nc1ccc(C(=O)Nc2cccc(-c3nc(N4CCOCC4)c4oc5ncccc5c4n3)c2)cn1", "Potency": "10.5 µM (active)"}
{"smiles": "Cn1cc(C[C@@H](N)C(=O)O)c2ccccc21", "activity change, negative = cytotoxic": "9.63% [at 16.1 µM] (inactive)"}
{"smiles": "CNC(=O)c1ccc(Nc2cc(Nc3ccccc3S(=O)(=O)C(C)C)c3cc[nH]c3n2)nc1", "Potency": "5.9 µM (active)"}
{"smiles": "CC1=C(C(=O)Nc2cc3cn[nH]c3cc2F)C(c2ccc(Cl)cc2F)N=C(c2ccnc(Cl)c2)N1", "note": "(stereo not given)", "activity change, negative = cytotoxic": "-18.4% (inactive)"}
{"smiles": "C[C@H](NC(=O)Cc1cc(F)cc(F)c1)C(=O)N[C@H](C(=O)OC(C)(C)C)c1ccccc1", "activity change, negative = cytotoxic": "-18.2% (inactive)"}
{"smiles": "Oc1ccc(-c2ccc(-c3cc(Nc4cccc(CNC5CC5)c4)n[nH]3)cc2)c(O)c1", "Potency": "10.5 µM (active)"}
{"smiles": "C[C@@H]1CC[C@@]2(OC1)OC1CC3C4CC=C5CC(O)CCC5(C)C4CCC3(C)C1[C@@H]2C", "note": "(stereo not given in full)", "activity change, negative = cytotoxic": "16% (inactive)"}
{"smiles": "C[C@@]12C[C@@]3(O)O[C@@H](O1)[C@]1(COC(=O)c4ccccc4)[C@@H]3C[C@@]12O[C@@H]1O[C@H](CO)[C@@H](O)[C@H](O)[C@@H]1O", "activity change, negative = cytotoxic": "-3.22% (inactive)"}
